Some test systems named below: SR leukemia; RPMI-8226 leukemia; OVCAR-8 ovarian; OVCAR-5 ovarian; OVCAR-4 ovarian; IGROV1 ovarian; OVCAR-3 ovarian; HS 578T breast; NCI/ADR-RES ovarian; SK-OV-3 ovarian.
What all share (assay): NCI-60 one-dose screen, 48 h (100 = growth as untreated, 0 = no growth, -100 = all killed)
Holding throughout (settings): 10 µM unless noted

The panel holds about 83,000 compounds, 20% with a hit somewhere; the sample as a whole holds those more often.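 For each line, cells grew in 96-well plates with the test compound present at a single concentration for 48 hours.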 Values without a mark were called inactive. Active and inactive are the calls of the source. Rule for the calls: active = growth percent below 10; inactive = the rest.

Regarding `COc1ccc(C(=O)N/N=C/c2ccc(O)cc2O)cc1Nc1ccnc(C(F)(F)F)c1`, the growth in the assay on SR leukemia was 35.3%; with RPMI-8226 leukemia, 41.7%; in the assay with OVCAR-8 ovarian, 23.1%; in the assay with OVCAR-5 ovarian, 46.3%; in the assay with OVCAR-4 ovarian, 31.7%; in the assay on IGROV1 ovarian it was 26.8%. Further, the growth in the assay with OVCAR-3 ovarian is 78.5%; in the assay with HS 578T breast, 55.4%; with NCI/ADR-RES ovarian, 64%.

For `CN1C(=O)/C(=C/c2ccc(C(=O)Nc3ncc(Cc4ccccc4Cl)s3)cc2)SC1=S`, the growth with SR leukemia is 35.7%; with RPMI-8226 leukemia, 73.3%; with OVCAR-8 ovarian, 79.3%; with OVCAR-5 ovarian, 70.5%; with SK-OV-3 ovarian it was 80.5%; in the assay with IGROV1 ovarian it was 78.8%. The values for the growth with OVCAR-3 ovarian, in the assay with HS 578T breast and in the assay with NCI/ADR-RES ovarian were 93.3%, 65.8% and 71.6%, respectively.

With `O=c1cc(N/N=C/c2ccc(F)cc2)c2cc(Cl)ccc2[nH]1`, the growth was 4.1% (active) in the assay on SR leukemia; -43.8% (active) with RPMI-8226 leukemia; 93.6% in the assay with OVCAR-8 ovarian; 88.4% in the assay with OVCAR-5 ovarian; 84.9% in the assay with SK-OV-3 ovarian; 107% with IGROV1 ovarian. The growth was 100% with OVCAR-3 ovarian, 121% with HS 578T breast and 105% in the assay with NCI/ADR-RES ovarian.

As for `CC(C)(C)CC(N)=O`, the growth was 102% with SR leukemia; 107% with RPMI-8226 leukemia; 97.7% in the assay with OVCAR-8 ovarian; 102% in the assay on OVCAR-5 ovarian; 100% in the assay on OVCAR-4 ovarian; 112% with IGROV1 ovarian. Further, the growth was 110% in the assay with OVCAR-3 ovarian, 106% in the assay with HS 578T breast and 102% in the assay on NCI/ADR-RES ovarian.

Turning to `CONC1=Nc2cc(NC(N)=NCc3ccccc3)c(N(C)C3CCCCC3)cc2OC1`, the growth in the assay on SR leukemia is -12.1% (active); with RPMI-8226 leukemia it was 38.5%; with OVCAR-8 ovarian it was 83.9%; in the assay on OVCAR-5 ovarian, 65.5%; in the assay on OVCAR-4 ovarian it was 73.8%; in the assay with IGROV1 ovarian it was 59.6%. Also, the growth is 77.4% in the assay with OVCAR-3 ovarian, 71.4% in the assay on HS 578T breast and 99.8% with NCI/ADR-RES ovarian.

Take `N=c1ccccn1CCO`: the growth in the assay on SR leukemia is 87.7%; with RPMI-8226 leukemia it was 98.3%; in the assay on OVCAR-8 ovarian it was 104%; with OVCAR-5 ovarian it was 99%; in the assay with SK-OV-3 ovarian, 100%; in the assay on IGROV1 ovarian, 112%. The values for the growth in the assay with OVCAR-3 ovarian, in the assay with HS 578T breast and in the assay on NCI/ADR-RES ovarian were 121%, 110% and 116%, respectively.

For `Nc1ccc(-c2ccc(N)c(Br)c2)cc1Br`, the growth was 20.7% in the assay on SR leukemia; 29% in the assay with RPMI-8226 leukemia; 59.2% in the assay with OVCAR-8 ovarian; 63% in the assay on OVCAR-5 ovarian; 64.4% in the assay on SK-OV-3 ovarian; 47% in the assay on IGROV1 ovarian. Moreover, the growth was 51.4% in the assay with OVCAR-3 ovarian, 79.5% in the assay on HS 578T breast and 29.2% in the assay on NCI/ADR-RES ovarian.

Regarding `COc1cc(OC)cc(-c2ccc(-c3ccc(C(=N)N)cn3)s2)c1`, the growth is 6.61% (active) in the assay with SR leukemia; -1.98% (active) in the assay on RPMI-8226 leukemia; 17.8% with OVCAR-8 ovarian; 89.8% with OVCAR-5 ovarian; 82.2% in the assay on SK-OV-3 ovarian; 78.4% with IGROV1 ovarian. Further, the growth with OVCAR-3 ovarian is 5.54% (active); in the assay on HS 578T breast, 84.9%; with NCI/ADR-RES ovarian, 95.4%.

For `O=C(NCc1ccc(Cn2c(=O)sn(-c3ccc(Cl)cc3)c2=O)cc1)OCc1ccc2c(Cl)cc(Cl)c(O)c2n1`, the growth in the assay with SR leukemia was 51.9%; in the assay with RPMI-8226 leukemia, 46.8%; with OVCAR-8 ovarian it was 38.1%; in the assay on OVCAR-5 ovarian, 74.9%; in the assay on SK-OV-3 ovarian it was 76%; in the assay with IGROV1 ovarian, 49.2%. For the same compound, the figures for the growth in the assay on OVCAR-3 ovarian, with HS 578T breast and with NCI/ADR-RES ovarian were 63.7%, 69.7% and 6.82% (active), respectively.

For the compound `O=C(CCN1CCOCC1)Nc1cccc(-n2cc(-c3ccncc3)c(-c3ccc(Cl)c(O)c3)n2)c1`, the growth was 16.8% with SR leukemia; 17.1% in the assay with RPMI-8226 leukemia; 39.5% in the assay with OVCAR-8 ovarian; 62.2% with OVCAR-5 ovarian; 66.5% in the assay on OVCAR-4 ovarian; 51.8% in the assay on IGROV1 ovarian. In addition, the results for the growth in the assay with HS 578T breast and with NCI/ADR-RES ovarian were 7.21% (active) and 21.5%, respectively.

With `COc1ccc(Oc2nc(Nc3ccc(N4CCOCC4)cc3)ncc2NC(=O)c2cccc(C(F)(F)F)c2)cc1`, the growth in the assay on SR leukemia is 35.7%; in the assay with RPMI-8226 leukemia, 59.8%; in the assay with OVCAR-8 ovarian, 78.5%; in the assay on OVCAR-5 ovarian, 111%; in the assay with OVCAR-4 ovarian, 96.4%; in the assay with IGROV1 ovarian, 88.5%. Moreover, the growth in the assay on OVCAR-3 ovarian is 82.7%; in the assay on HS 578T breast it was 91.4%; with NCI/ADR-RES ovarian it was 79.7%.

As for `Cc1ccc(Cl)cc1N1CCN(C(=O)[C@@H]2C[C@@H]2c2ccc(F)cc2)CC1`, the growth in the assay on SR leukemia was 80.4%; in the assay on RPMI-8226 leukemia it was 62.9%; with OVCAR-8 ovarian, 90.5%; with OVCAR-5 ovarian, 94.4%; in the assay with SK-OV-3 ovarian, 90.3%; in the assay on IGROV1 ovarian, 71.1%. Also, the growth is 95.3% with OVCAR-3 ovarian, 90.9% with HS 578T breast and 89.7% with NCI/ADR-RES ovarian.

On to `COc1cc2cc(NCc3ccncc3)nc(C)c2cc1OC`, for which the growth in the assay with SR leukemia is 70.9%; with RPMI-8226 leukemia, 106%; with OVCAR-8 ovarian, 91.5%; with OVCAR-5 ovarian, 80.7%; in the assay with OVCAR-4 ovarian, 94.4%; in the assay on IGROV1 ovarian, 113%. Further, the growth in the assay with HS 578T breast is 83.5%; in the assay on NCI/ADR-RES ovarian, 97.2%.

For the compound `Cc1ccc(/C=C(\C#N)c2cc3ccccc3[nH]2)cc1`, the growth is 16.2% in the assay with SR leukemia; 60.2% in the assay on RPMI-8226 leukemia; 63% in the assay on OVCAR-8 ovarian; 65.2% in the assay on OVCAR-5 ovarian; 71.6% with OVCAR-4 ovarian; 55.3% with IGROV1 ovarian. Moreover, the growth in the assay on OVCAR-3 ovarian is 29.7%; in the assay on HS 578T breast it was 61.9%; with NCI/ADR-RES ovarian, 16.1%.

Values taken from PubChem BioAssay (NCI).
